Test results as given in PubChem BioAssay AID720706 (Broad Institute, 2013).
Out of some 350,000 compounds screened, about 5,500 (1.6%) were called active. The sample holds actives, similar compounds and a random draw of the others, so the mix is not that of the screen.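 How the source made its calls: active means significant combined selectivity score with lowered wild-type GFP, culture density cut under 30%, mutant RFP and density less affected; inactive means any of these conditions unmet.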

Assay: GFP drop in mixed WT/humanized-ribosome E. coli culture – GFP/RFP fluorescence, OD600, single point, bacterial rRNA inhibitor project, primary screen (AID 720706)
Conditions: E. coli WT GFP vs humanized-ribosome RFP mutants, 24 h; GFP signal change (wild-type ribosome): stronger effect = lower value, DMSO median 0, no signal -100; OD600 change: measured here: OD600 growth, DMSO median 0, no signal -100; RFP signal change: measured here: RFP humanized mutant strains, DMSO median 0, no signal -100, concentration not given here
For `CC1CCCCC12NC(=O)N(CC(=O)OCC(=O)NCc1ccc(F)cc1)C2=O` (stereo not given), the GFP signal change (wild-type ribosome) was -2.84% (inactive), the OD600 change was -0.669% and the RFP signal change was -1.07%.
For `COc1ccc2c3c(n(C)c2c1)[C@@H](CO)N(C(C)=O)CC31CCN(Cc2ccc(Cl)cc2)CC1`, the GFP signal change (wild-type ribosome) was -1.69% (inactive), the OD600 change was -3.51% and the RFP signal change was 1.83%.
In the case of `O=S(=O)(NCC[C@H]1CC[C@@H](NS(=O)(=O)c2ccccc2Cl)[C@@H](CO)O1)c1ccc(Cl)cc1`, the GFP signal change (wild-type ribosome) is reported as -2.84% (inactive), the OD600 change is reported as -5.01% and the RFP signal change is reported as 0.345%.
In the case of `CC(C)NC(=O)Nc1ccc2c(c1)C(=O)N([C@@H](C)CO)C[C@@H](C)[C@H](CN(C)C)OCCCC[C@H](C)O2`, the GFP signal change (wild-type ribosome) is reported as 4.43% (inactive), the OD600 change is reported as 12.9% and the RFP signal change is reported as -2.38%.
For `CCc1ccc2nc(N(CCCN(C)C)C(=O)c3ccc4c(c3)OCCO4)sc2c1`, the GFP signal change (wild-type ribosome) was -22.5% (active), the OD600 change was -7.47% and the RFP signal change was 6.9%.
In the case of `O=S(=O)(Cc1ccccc1)NCC[C@@H]1CC[C@@H](NS(=O)(=O)c2ccccc2)[C@@H](CO)O1`, the GFP signal change (wild-type ribosome) is reported as -0.181% (inactive), the OD600 change is reported as 0.151% and the RFP signal change is reported as 1.58%.
With `COc1cccc(-c2ccc([C@H]3[C@H](CO)N4CCCCN(S(=O)(=O)c5cccs5)C[C@@H]34)cc2)c1` the GFP signal change (wild-type ribosome) was -0.886% (inactive), the OD600 change was -0.41% and the RFP signal change was 0.565%.
For `CC(C)NC(=O)N(C)C[C@@H]1Oc2ccc(NC(=O)CCCCCC(=O)Nc3ccccc3N)cc2C(=O)N([C@@H](C)CO)C[C@H]1C`, the GFP signal change (wild-type ribosome) was 1.03% (inactive), the OD600 change was -8.13% and the RFP signal change was -0.166%.
With `Cc1ccc(C(=O)N/C(=C\c2ccc(F)cc2)C(=O)NCCN2CCOCC2)cc1` the GFP signal change (wild-type ribosome) was 8.39% (inactive), the OD600 change was 9.73% and the RFP signal change was -0.48%.
With `NS(=O)(=O)c1cccc(NC(=O)CSc2nc3ccccc3n2-c2ccccc2)c1` the GFP signal change (wild-type ribosome) was -43.3% (active), the OD600 change was -4.95% and the RFP signal change was 0.431%.
For `O=C(Cc1ccc(Br)cc1)NCCc1ccccc1`, the GFP signal change (wild-type ribosome) was -13.7% (inactive), the OD600 change was 6.7% and the RFP signal change was -2.35%.
With `O=C(CCCN1CCc2[nH]c3ccc(F)cc3c2C1)c1ccc(F)cc1` the GFP signal change (wild-type ribosome) was -28.2% (active), the OD600 change was -21.9% and the RFP signal change was 3.29%.
With `CCc1c(N=O)c(-c2ccccc2)n(O)[n+]1[O-]` the GFP signal change (wild-type ribosome) was -18.1% (active), the OD600 change was 0.75% and the RFP signal change was -2.88%.
For `C/C=C/c1ccc2c(c1)[C@H]1[C@H](CCN1S(=O)(=O)c1cn(C)cn1)[C@H](CO)N2`, the GFP signal change (wild-type ribosome) was 13.7% (inactive), the OD600 change was 27.2% and the RFP signal change was 4.63%.
For `COc1ccc(S(=O)(=O)Nc2ccc3c(c2)CC(=O)N([C@H](C)CO)C[C@H](C)[C@H](CN(C)Cc2ccc(C(F)(F)F)cc2)O3)cc1`, the GFP signal change (wild-type ribosome) was -1.22% (inactive), the OD600 change was -12.1% and the RFP signal change was 0.965%.
With `N#Cc1ccc(-c2ccc([C@H]3[C@H](CO)N4C(=O)CN(C(=O)Cc5ccccc5)C[C@@H]34)cc2)cc1` the GFP signal change (wild-type ribosome) was -1.02% (inactive), the OD600 change was -2.88% and the RFP signal change was -0.285%.
In the case of `COC(=O)c1ccc(/C=C2/C(=O)Oc3ccccc32)cc1`, the GFP signal change (wild-type ribosome) is reported as 5.01% (inactive), the OD600 change is reported as 8.63% and the RFP signal change is reported as -1.53%.
With `COC(=O)C[C@@H]1C[C@H]2c3cc(NC(=O)NC4CCCC4)ccc3O[C@H]2[C@H](CO)O1` the GFP signal change (wild-type ribosome) was -0.054% (inactive), the OD600 change was -2.88% and the RFP signal change was 1.29%.
For `COC(=O)c1c(C)oc(C)c1S(=O)(=O)Nc1ccc(C(C)C)cc1`, the GFP signal change (wild-type ribosome) was -28.4% (active), the OD600 change was -12.4% and the RFP signal change was -2.19%.
With `CC1CCN(c2c(NCc3ccc(C(=O)NCc4ccccc4)cc3)c(=O)c2=O)CC1` the GFP signal change (wild-type ribosome) was -2.23% (inactive), the OD600 change was 0.92% and the RFP signal change was 2.65%.
With `Cc1ccc(C(=O)NCC(=O)OCC(=O)Nc2cccc(S(=O)(=O)N3CCCC3)c2)cc1C` the GFP signal change (wild-type ribosome) was -20.9% (active), the OD600 change was -2.78% and the RFP signal change was -2.48%.
For `COc1cccc(CNC(=O)[C@@H]2[C@@H](CO)[C@@H]3Cn4c(ccc(-c5ccncc5)c4=O)[C@H]2N3C(C)=O)c1`, the GFP signal change (wild-type ribosome) was 2.73% (inactive), the OD600 change was -2.66% and the RFP signal change was -0.658%.
For `Cc1ccccc1-c1ccc([C@H]2[C@H](CO)N3C(=O)CN(C(=O)c4cccnc4)C[C@@H]23)cc1`, the GFP signal change (wild-type ribosome) was -0.83% (inactive), the OD600 change was -6.48% and the RFP signal change was 5.21%.
For `COc1ccc(-c2cc3nc(NCCOc4ccccc4)ccn3n2)cc1`, the GFP signal change (wild-type ribosome) was -7.79% (inactive), the OD600 change was -16.3% and the RFP signal change was 16.5%.
In the case of `C[C@H](CO)N1C[C@H](C)[C@H](CN(C)C(=O)C2CCOCC2)Oc2ncc(C#Cc3ccccc3F)cc2C1=O`, the GFP signal change (wild-type ribosome) is reported as 4.96% (inactive), the OD600 change is reported as 16.6% and the RFP signal change is reported as -0.455%.
For `COc1ccc(NC(=O)N(C)C[C@@H]2OCCCC[C@@H](C)Oc3ccc(NS(C)(=O)=O)cc3C(=O)N([C@@H](C)CO)C[C@H]2C)cc1`, the GFP signal change (wild-type ribosome) was -0.988% (inactive), the OD600 change was -5.29% and the RFP signal change was 0.0065%.
For `CC(NC(=O)Nc1cccc([N+](=O)[O-])c1)c1ccc2c(c1)OCO2` (stereo not given), the GFP signal change (wild-type ribosome) was -34.5% (active), the OD600 change was -26.4% and the RFP signal change was -5.09%.
With `COc1ccccc1N1CCN(Cc2cc(OC)c3c(c2)OCO3)CC1` the GFP signal change (wild-type ribosome) was -2.5% (inactive), the OD600 change was -4.28% and the RFP signal change was -3.78%.
With `C[C@@H]1CCCCO[C@H](CN(C)C(=O)CCCN(C)C)[C@@H](C)CN([C@@H](C)CO)C(=O)c2cc(NC(=O)c3ccncc3)ccc2O1` the GFP signal change (wild-type ribosome) was 3.33% (inactive), the OD600 change was 12.1% and the RFP signal change was -1.91%.
In the case of `CN(C)CCOCCOc1ccc(Cl)c2ccccc12`, the GFP signal change (wild-type ribosome) is reported as -18.5% (active), the OD600 change is reported as -8.69% and the RFP signal change is reported as 3.22%.
In the case of `COc1ccc2c3c(n(C)c2c1)[C@@H](CO)NCC31CN(S(=O)(=O)c2cccc(C)c2)C1`, the GFP signal change (wild-type ribosome) is reported as -1.82% (inactive), the OD600 change is reported as -19.1% and the RFP signal change is reported as 1.9%.
With `O=C(Nc1ccc(C(F)(F)F)cc1)N[C@@H]1CC[C@H](CCNC(=O)c2ccccc2F)O[C@@H]1CO` the GFP signal change (wild-type ribosome) was -6.45% (inactive), the OD600 change was -10.8% and the RFP signal change was 3.96%.
With `C[C@H]1CCCCO[C@H](CN(C)S(=O)(=O)c2ccc(Cl)cc2)[C@@H](C)CN([C@@H](C)CO)C(=O)c2cc(NC(=O)Nc3ccc4c(c3)OCO4)ccc2O1` the GFP signal change (wild-type ribosome) was 2.33% (inactive), the OD600 change was 1.85% and the RFP signal change was -3.19%.
In the case of `O=C([C@H]1[C@H](CO)[C@H]2Cn3c(ccc(-c4ccccc4)c3=O)[C@@H]1N2Cc1cccnc1)N1CCOCC1`, the GFP signal change (wild-type ribosome) is reported as 5.29% (inactive), the OD600 change is reported as 5.22% and the RFP signal change is reported as 0.504%.
In the case of `CNC(=O)C[C@H]1CC[C@H]2[C@H](COc3ccc(NC(=O)Nc4ccc(F)cc4)cc3C(=O)N2C)O1`, the GFP signal change (wild-type ribosome) is reported as 1.92% (inactive), the OD600 change is reported as 1.94% and the RFP signal change is reported as -3.24%.
In the case of `C[C@@H]1CN([C@H](C)CO)C(=O)c2cc(-c3ccc(F)cc3)cnc2O[C@@H]1CN(C)Cc1ccc(C(=O)O)cc1`, the GFP signal change (wild-type ribosome) is reported as -4.64% (inactive), the OD600 change is reported as 1.8% and the RFP signal change is reported as -8.48%.
With `N#C[C@@H]1[C@H](c2ccc(-c3cccnc3)cc2)[C@H](CO)N1C(=O)C1CC1` the GFP signal change (wild-type ribosome) was 1.69% (inactive), the OD600 change was -1.23% and the RFP signal change was 1.92%.
For `CC=Cc1ccc2n(c1=O)C[C@@H]1[C@@H](CO)[C@H](C(=O)NCCc3ccccc3)N(C(C)=O)[C@H]21` (mixture of isomers), the GFP signal change (wild-type ribosome) was 0.861% (inactive), the OD600 change was 2.27% and the RFP signal change was -0.668%.
In the case of `CCc1noc(C)c1C(=O)OCC(=O)c1ccc(NC(=O)CC(C)C)cc1`, the GFP signal change (wild-type ribosome) is reported as -6.83% (inactive), the OD600 change is reported as -38.8% and the RFP signal change is reported as 4.13%.
With `COc1cc(NC(=S)NCc2ccco2)c(OC)cc1Cl` the GFP signal change (wild-type ribosome) was 4.76% (inactive), the OD600 change was 2.73% and the RFP signal change was 1.65%.
